# Bioassay records (PubChem)
# Arbovirus anti: antivirals against arbovirus infection, primary screen, cell-based, full library, 10K replicate subset; actives 0.37% (n = 200,000); arbovirus infection cell-based antiviral screen; inhibition, % at 10 µM; AID 1251, 2008; in the data active = inhibition above about 30%
# Pf gamet viab: late stage P. falciparum gametocyte viability inhibitors, primary screen, ATP luminescence, HTS. P. falciparum stage V gametocytes, 24 h. AID 743093, 2013. actives 0.065% (n = 150,000). inhibition, % at 10.9 µM;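 active = inhibition above the mean plus 3 SD of compounds within the control limits, set per campaign, cut at about 38% in these data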;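 note: 0% = DMSO wells and 100% = medium only without gametocytes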
# MEKK2mut PB1 HTS: MEK5 binding signal on mutant MEKK2 PB1, primary screen, biochemical, multiplex bead flow cytometry, Alexa488-MEK5. Alexa488-MEK5 binding to MEKK2 mutant. actives 0.35% (n = 290,000). AID 1530, 2009. percent response, % at 10 µM; in the data active = percent response above about 24%, passing the limit was not always enough
# MEKK3 PB1 HTS: modulators of MEKK3-MEK5 PB1 binding, primary screen, biochemical, wildtype MEKK3, multiplex bead flow cytometry, Alexa488-MEK5; binding response (% of control), % at 10 µM; Mitogen-activated protein kinase kinase kinase 3 (Homo sapiens), Q99759; bead-based flow cytometry, Alexa488-MEK5 binding to MEKK3; actives lie on both sides; 0 = blocked by unlabeled MEK5, 100 = vehicle; actives 1.4% (n = 290,000); AID 1529, 2009;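 active = binding response more than 3 SD above or below the average of its plate-row segment, actives on both sides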;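 note: Alexa488 bead fluorescence after subtracting the streptavidin-only scavenger bead signal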
# Target sequence (Q99759 whole entry, looked up): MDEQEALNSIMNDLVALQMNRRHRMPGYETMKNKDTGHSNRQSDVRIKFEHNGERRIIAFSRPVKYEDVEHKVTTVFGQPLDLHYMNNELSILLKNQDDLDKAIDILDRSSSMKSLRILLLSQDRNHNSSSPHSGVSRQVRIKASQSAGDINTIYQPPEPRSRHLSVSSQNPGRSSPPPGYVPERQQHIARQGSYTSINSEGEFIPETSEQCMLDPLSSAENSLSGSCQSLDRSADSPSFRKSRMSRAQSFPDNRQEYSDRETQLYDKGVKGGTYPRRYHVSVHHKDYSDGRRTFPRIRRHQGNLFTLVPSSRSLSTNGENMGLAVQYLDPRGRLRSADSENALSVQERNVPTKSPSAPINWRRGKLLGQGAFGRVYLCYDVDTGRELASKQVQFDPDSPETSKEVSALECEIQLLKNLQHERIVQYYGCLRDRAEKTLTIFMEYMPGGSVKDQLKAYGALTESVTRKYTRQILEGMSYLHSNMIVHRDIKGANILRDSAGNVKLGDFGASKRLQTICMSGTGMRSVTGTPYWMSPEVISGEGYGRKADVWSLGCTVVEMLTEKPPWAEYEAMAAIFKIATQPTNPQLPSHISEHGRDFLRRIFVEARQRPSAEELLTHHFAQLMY
# MEKK2 WT-MEK5: modulators of MEK5 binding to wildtype MEKK2, primary screen, biochemical, multiplex bead flow cytometry, Alexa488-MEK5. Mitogen-activated protein kinase kinase kinase 2 (Homo sapiens), Q9Y2U5. Alexa488-MEK5 binding to MEKK2 WT; actives lie on both sides. binding response (% of control), % at 10 µM. actives 1.1% (n = 290,000); in the data active = binding response below about 67% or above about 130%
# MEKK2wt confirm: modulators of MEK5 binding to wildtype MEKK2, confirmation, biochemical, single concentration, multiplex bead flow cytometry | shares compounds with MEKK3 PB1 HTS | Alexa488-MEK5 binding to MEKK2 WT; actives lie on both sides | binding response (% of control), % at 10 µM | actives 2.4% (n = 5,900); in the data active = binding response below about 16% or above about 210%; inactive = in between
# MEKK2mut-MEK5: mutant MEKK2 PB1-MEK5 binding signal retest – biochemical, single concentration, multiplex bead flow cytometry, confirmation. shares compounds with MEKK3 PB1 HTS. Alexa488-MEK5 binding to MEKK2 mutant. percent response, % at 10 µM. actives 2% (n = 5,900); in the data active = percent response mostly above about 71%, no sharp cut-off; inactive = mostly below about 38%;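 note: higher means compound restores mutant binding toward wildtype level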
# MEKK3-MEK5 inh: MEKK3 wild-type PB1 binding to MEK5, inhibitors, confirmation, biochemical, bead multiplex flow cytometry, single concentration, wildtype; shares compounds with MEKK3 PB1 HTS; Alexa488-MEK5 binding to MEKK3; stronger effect = lower value; binding response (% of control), % at 10 µM; actives 1.8% (n = 5,900); AID 1894, 2009;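 active = binding response below 72% of control, or above a set upper limit, though filed actives all read lower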;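 note: 100% = DMSO only wells and 0% = binding blocked by excess unlabeled MEK5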
# * hit, by the source's call; · = no result given; [ ] = dose if it differs, or a comment. Compounds with a hit are over-represented: about 2.4% of the library has one in this group of screens.
SMILES,Arbovirus anti,Pf gamet viab,MEKK2mut PB1 HTS,MEKK3 PB1 HTS,MEKK2 WT-MEK5,MEKK2wt confirm,MEKK2mut-MEK5,MEKK3-MEK5 inh
N#CCCN(Cc1cccs1)C(=O)c1ccc(Cl)cc1,·,-0.6,-11.0,92.0,95.0,·,·,·
CCCN(CCC)CCNC(=O)c1cc2c(-c3ccc(Cl)cc3)nn(C)c2s1,·,·,42.0*,106.0,184.0*,190.0,92.0*,113.0
Cc1ccc(N(CN2C(=O)NC(C)(C)C2=O)CN2C(=O)NC(C)(C)C2=O)cc1,-8.0,-5.6,-16.0,2.0*[inhibitor],2.0*[inhibitor],101.0,-4.0,99.0
Cc1c(C(=O)NCc2ccccn2)sc2nc(-c3ccc(F)cc3)cn12,-37.0,-5.5,-2.0,97.0,94.0,·,·,·
CCOC(=O)c1[nH]c2ccccc2c1NC(=O)NC1CCCCC1,-2.7,25.9,2.0,105.0,105.0,·,·,·
COc1ccc(-c2csc(N(CCCN(C)C)C(=O)c3ccccc3C)n2)cc1,·,·,16.0,107.0,143.0*,149.0,23.0,107.0
CCC(=O)c1ccc(OCC(O)CN2CCOCC2)cc1 (centres undefined),7.9,2.5,-31.0,2.0*[inhibitor],2.0*[inhibitor],99.0,-2.0,101.0
COc1cccc(-c2ccc(NC(=O)C3CCCN(Cc4cnn(C(C)C)c4)C3)cc2)c1 (centres undefined),·,·,16.0,107.0,147.0*,141.0,28.0,108.0
COC(=O)CCCCCCCC(=O)Nc1nnc(C(F)(F)F)s1,·,-5.5,14.0,101.0,104.0,·,·,·
CN(Cc1ccc(C#CCCO)cc1)CC1CCCN(CCc2ccc(Cl)cc2)C1 (centres undefined),·,·,21.0,110.0,154.0*,121.0,20.0,100.0
Cc1ccc(OCC(=O)Nc2ccc(S(=O)(=O)Nc3ccccn3)cc2)c(C)c1,1.4,-13.7,0.0,116.0,100.0,·,·,·
Cc1ccc(OCCCCN2CCc3ccccc3C2)c(C)c1,·,17.2,18.0,116.0,139.0*,104.0,0.0,99.0
CC1CCCN(c2nc3c(c(=O)n(C)c(=O)n3C)n2CCSc2nc3ccccc3o2)C1 (centres undefined),-2.5,7.9,0.0,101.0,101.0,·,·,·
COc1cc(/C=C2\SC(=S)N(CC(=O)Nc3ccc(O)cc3)C2=O)cc(OC)c1OC,7.1,·,90.0*,67.0*[inhibitor],51.0,87.0,-12.0,97.0
CCC1=NC(c2ccc(OC)cc2)N(O)C1(C)C (centres undefined),14.2,·,-13.0,80.0*[inhibitor],93.0,97.0,10.0,99.0
CCOC(=O)c1c(-c2ccc(F)cc2)csc1/N=C/N(C)C,-6.8,21.7,2.0,129.0*,117.0,103.0,6.0,107.0
CCOc1ccc(C(=O)NCC(c2cccs2)N(C)C)cc1OCC (centres undefined),11.6,-12.6,-2.0,70.0*[inhibitor],94.0,100.0,5.0,103.0
Cc1cc(OC(C)C(=O)Nc2ccccc2C(=O)N2CCCC2)ccc1Cl (centres undefined),·,·,9.0,103.0,107.0,·,·,·
Cc1onc(-c2ccccc2Cl)c1C(=O)NCCn1c(C)cc2ccccc21,1.7,·,-31.0,71.0*[inhibitor],·,98.0,-7.0,98.0
O=C(NNS(=O)(=O)c1ccc(F)cc1)c1cc(Cl)ccc1O,·,-9.4,11.0,111.0,109.0,·,·,·
Cc1cc(C)n(-c2nnc(C)n2N)n1,-0.2,3.2,9.0,105.0,113.0,·,·,·
CCOC(=O)c1sc(NC(=O)c2ccc(S(=O)(=O)N3CCCCC3)cc2)nc1-c1ccccc1,2.7,30.0,1.0,135.0*,105.0,99.0,-5.0,99.0
Cc1ccc(CCN2CC(C(=O)NCCN3CCOCC3)CC2=O)cc1 (centres undefined),1.2,·,10.0,104.0,101.0,·,·,·
N#CC1=C(N)C(C#N)(C#N)C2(CCC3(CC2)OCCO3)C2CC3(CC=C12)OCCO3 (centres undefined),6.8,·,-41.0,13.0*[inhibitor],19.0*[inhibitor],104.0,1.0,102.0
COc1cccc(C2=NOC(C(=O)NCc3ccc(F)cc3)C2)c1 (centres undefined),-7.5,·,·,·,·,·,·,·
SMILES,Arbovirus anti,Pf gamet viab,MEKK2mut PB1 HTS,MEKK3 PB1 HTS,MEKK2 WT-MEK5,MEKK2wt confirm,MEKK2mut-MEK5,MEKK3-MEK5 inh
CCOc1cccc2sc(N(CCCN(C)C)C(=O)c3ccc(C(=O)c4ccccc4)cc3)nc12,·,·,35.0*,108.0,161.0*,154.0,23.0,105.0
CS(=O)(=O)N1CCC(C(=O)NCc2ccc(F)cc2)CC1,5.2,-4.5,5.0,103.0,101.0,·,·,·
CCn1c(SCC(=O)N/N=C/c2cc(OC)c(O)c(OC)c2)nc2ccccc21,-0.6,·,-2.0,100.0,99.0,·,·,·
Cc1ccc(S(=O)(=O)Nn2c(O)c(C=C3N=c4ccccc4=N3)sc2=S)cc1,·,1.0,-3.0,99.0,83.0,·,·,·
CCCCN(CC)CCNC(=O)c1cc2c(-c3ccc(Cl)cc3)nn(C)c2s1,·,·,47.0*,109.0,198.0*,201.0,98.0*,115.0
COc1ccc2c(c1)c(CC(=O)Nc1cc(C)ccc1C)c(C)n2C(=O)c1ccc(Cl)cc1,-9.1,·,0.0,101.0,104.0,·,·,·
O=c1oc2ccccc2cc1-c1nc2c(s1)CCc1ccccc1-2,10.8,7.1,-2.0,92.0,63.0*[inhibitor],72.0,-15.0,99.0
Cc1ccc2nc(Cl)c3cc(C(=O)N(CCN(C)C)Cc4ccco4)sc3c2c1,-27.0,-15.2,5.0,96.0,149.0*,137.0,21.0,104.0
Cc1ccc2sc(N(CCCN(C)C)C(=O)c3ccc(S(=O)(=O)N(C)C)cc3)nc2c1C,-8.0,0.1,22.0,103.0,135.0,·,·,·
CCCn1c(O)c(N=NC(=O)CNC(=O)c2ccncc2)c2ccccc21,·,·,-1.0,104.0,107.0,·,·,·
COc1ccc(-n2ncc3c2CC(C)(C)CC3NC(=O)c2c(C)cc(=O)oc2C)cc1 (centres undefined),·,·,-13.0,91.0,89.0,·,·,·
CCN(CCCNC(=O)CCn1c(=O)[nH]c2ccccc2c1=O)c1ccccc1,0.6,-29.0,-12.0,34.0*[inhibitor],44.0*[inhibitor],106.0,5.0,102.0
CCCn1c(SCC(=O)N2c3ccccc3Sc3ccccc32)nc2c1c(=O)n(C)c(=O)n2C,-11.5,-10.7,-6.0,94.0,89.0,·,·,·
COc1ccc(CN2CCC(N(CCc3ccccc3)Cc3ccccc3)CC2)c(OC)c1,-31.3,0.0,52.0*,90.0,161.0*,152.0,25.0,110.0
